Results on 40 compounds are retold here after PubChem BioAssay (Tox21).

Results filed as inconclusive are left out. A call without a number means that no potency is given here. Active and inactive are the calls of the source. Calls come from the whole dose curve; as a rule, active = well fitted cell-killing curve with a large enough effect in the repeat runs; inconclusive = weak or mixed curves, or effect the other way; inactive = flat fitted curve, though single readings scatter.
Potency is the fitted concentration of half-maximal effect.

The test can be described thus: cAMP Responsive Elements (CRE) small molecule antagonists, cell-based qHTS assay: qHTS cell viability counter screen (AID 2060913). Note: nearly all actives have a fitted effect of over 40% in size. Conditions: CRE-bla HEK293T viability, CellTiter-Glo luminescence, 5 h; series mostly up to 92.4 µM. The procedure, abridged:
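Cytotoxicity counter screen multiplexed with the CRE-bla antagonist read: HEK293T cells in DMEM with dialyzed FBS and 25 mM HEPES were treated 3 hrs under 0.25 uM final NKH477, then viability measured by CellTiter-Glo luminescence.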
On the technique in general: In qHTS, concentration-response curves come from the screen itself.
In the case of `CCc1cc(S(=O)(=O)O)c2cc(C(C)C)cccc1-2`, the Potency result is “inactive”.
As for `C/C=C\C/C=C/CCCCCCCCOC(C)=O`, the Potency result is “inactive”.
With `C[C@H]1O[C@@H](n2cc(F)c(=O)[nH]c2=O)[C@H](O)[C@@H]1O` the entry was “inactive”; with `O=c1[nH]c2ccccc2n1CCCN1CCN(C(c2ccccc2)c2ccccc2)CC1`, “inactive”; with `Fc1c(F)c(F)c(Br)c(F)c1F`, “inactive”.
As for `C/C=C/CO`, the Potency entry was “inactive”.
Consider `C=C[C@H]1CN2CC[C@H]1C[C@H]2[C@H](O)c1ccnc2ccc(OC)cc12`, for which the Potency result was “inactive”.
With `CCCCC/C=C\C=C\C(=O)OCC`, the Potency result was “inactive”.
`O=c1n(CC2CO2)c(=O)n(CC2CO2)c(=O)n1CC1CO1` (stereo not given): the Potency result is “inactive”.
With `CCOc1ccc2[nH]cc(C(=O)NCc3ccccc3)c(=O)c2n1` the entry was “inactive”; with `N#CCc1ccc(Cl)cc1Cl`, “inactive”.
Regarding `Nc1cccc2c(N)cccc12`, the Potency result is “inactive”.
With `CC(=O)OCC(=O)[C@@]1(O)[C@H](C)C[C@H]2[C@@H]3CCC4=CC(=O)C=C[C@]4(C)[C@@]3(F)[C@@H](O)C[C@@]21C` the entry was “inactive”; with `NCc1ccco1`, “inactive”.
In the case of `Nc1ccc([N+](=O)[O-])cc1O`, the Potency result was “inactive”.
In the case of `CCc1c2c(nc3ccc(OC(=O)N4CCC(N5CCCCC5)CC4)cc13)-c1cc3c(c(=O)n1C2)COC(=O)[C@]3(O)CC`, the Potency entry is “inactive”.
As for `CCCN1C=CN(C)C1`, the Potency entry is “inactive”.
As for `Cc1c(F)c(N2CCNC(C)C2)cc2c1c(=O)c(C(=O)O)cn2C1CC1` (stereo not given), the Potency result is “inactive”.
On to `COCCOCC(OC)OC`, for which the Potency result was “inactive”.
As for `C=C1CC[C@H]2O[C@]2(C)CC[C@@H]2[C@@H]1CC2(C)C`, the Potency entry is “inactive”.
On to `OCCc1ccccn1`, for which the Potency result was “inactive”.
`COC(=O)CCc1ccc(OCC(O)CNC(C)C)cc1` (stereo not given): the Potency result was “inactive”.
Consider `OCC(O)CN1CCN(c2ccccc2)CC1` (stereo not given), for which the Potency entry was “inactive”.
Regarding `O=C(Nc1ccc([N+](=O)[O-])cc1Cl)c1cc(Cl)ccc1O`, the Potency result was “inactive”.
Consider `Cc1c(-c2ccccc2)oc2c(C(=O)OCCN3CCCCC3)cccc2c1=O`, for which the Potency entry is “inactive”.
Regarding `S=C(S)NCCNC(=S)S`, the Potency result was “inactive”.
On to `NCc1cccc(C2CCN(C(=O)c3ccc(C#Cc4ccccc4F)o3)CC2)c1`, for which the Potency was 68.6 µM (active).
On to `Nc1ccc(Cl)cc1[N+](=O)[O-]`, for which the Potency result was “inactive”.
Turning to `C=CC(C)(C)O`, the Potency result was “inactive”.
With `CC1(C)[C@H]2CC[C@](C)(C2)[C@H]1O`, the Potency result is “inactive”.
With `O=C(Oc1ccccc1)c1ccccc1O`, the Potency entry was “inactive”.
In the case of `Oc1ccc(Cl)cc1Cc1cc(Cl)ccc1O`, the Potency is 50.8 µM (active).
With `O=[N+]([O-])c1ccc2ncccc2c1` the entry was “inactive”; with `O=C(c1ccc(OCCN2CCCCC2)cc1)c1c(-c2ccc(O)cc2)sc2cc(O)ccc12`, “inactive”.
With `CCOc1cc([N+](=O)[O-])c(OCC)cc1N1CCOCC1` the entry was “inactive”; with `CC(C)CCCC(C)CCCC(C)CCCCC(C)CCCC(C)CCCC(C)C` (stereo not given), “inactive”; with `OCCCC1CCCCC1`, “inactive”.
Consider `COC(=O)C1=C(C)NC(C)=C(C(=O)OCCN(C)Cc2ccccc2)C1c1cccc([N+](=O)[O-])c1` (stereo not given), for which the Potency result was “inactive”.
On to `COc1c(Cl)c(Cl)c(Cl)c(Cl)c1Cl`, for which the Potency result is “inactive”.
With `O=C(O)CCSCCC(=O)O` the entry was “inactive”.
